Holding throughout (experiment): PBM; 200 nM protein, PBS
Common to all, as to details: dsDNA, one strand shown

The target of experiment [1] is HOXA4 (Homo sapiens, UniProt Q00056 201-287, W262R).
Experiment [2] addresses HOXA4 (Homo sapiens, UniProt Q00056 201-287, R217L).
For experiment [3], the target named is MSX2 (Homo sapiens, UniProt P35548 130-214, R199I).
Experiment [4] concerns the target ALX3 (Homo sapiens, UniProt O95076 139-225, N203Q).
Experiment [5] has as its target HOXA4 (Homo sapiens, UniProt Q00056 201-287).
The target in experiment [6] is MSX2 (Homo sapiens, UniProt P35548 130-214).
Chain of MSX2 (Homo sapiens, UniProt P35548 130-214) (P35548 130-214): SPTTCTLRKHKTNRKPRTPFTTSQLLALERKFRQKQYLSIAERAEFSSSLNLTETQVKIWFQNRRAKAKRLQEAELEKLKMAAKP
Experiment [7] has as its target ALX3 (Homo sapiens, UniProt O95076 139-225).
The target of experiment [8] is ALX3 (Homo sapiens, UniProt O95076 139-225, L168Q).
Chain of ALX3 (Homo sapiens, UniProt O95076 139-225, L168Q) (O95076 139-225 L168Q): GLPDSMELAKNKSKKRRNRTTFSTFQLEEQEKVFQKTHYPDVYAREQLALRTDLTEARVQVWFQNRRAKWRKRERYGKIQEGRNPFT
Experiment [9] deals with ALX3 (Homo sapiens, UniProt O95076 139-225, L168V).
Chain of ALX3 (Homo sapiens, UniProt O95076 139-225, L168V) (O95076 139-225 L168V): as the sequence (O95076 139-225 L168Q) above, with Q30V counted along it
Experiment [10] concerns the target MSX2 (Homo sapiens, UniProt P35548 130-214, F161Y).
Experiment [11] deals with HOXA4 (Homo sapiens, UniProt Q00056 201-287, W262F).
Chain of HOXA4 (Homo sapiens, UniProt Q00056 201-287, W262F) (Q00056 201-287 W262F): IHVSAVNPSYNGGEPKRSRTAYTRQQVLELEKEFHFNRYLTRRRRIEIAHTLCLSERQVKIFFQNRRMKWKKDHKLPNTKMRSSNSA
Experiment [12] deals with ALX3 (Homo sapiens, UniProt O95076 139-225, N203S).
Chain of ALX3 (Homo sapiens, UniProt O95076 139-225, N203S) (O95076 139-225 N203S): as the sequence (O95076 139-225 L168Q) above, with Q30L, N65S counted along it
Experiment [13] has as its target ALX1 (Homo sapiens, UniProt Q15699 118-204, L144V).
Experiment [14] concerns the target ALX1 (Homo sapiens, UniProt Q15699 118-204, L144R).
Experiment [15] concerns the target ALX1 (Homo sapiens, UniProt Q15699 118-204).
In experiment [16] the target is PITX2 (Homo sapiens, UniProt Q99697 72-157).
For experiment [17], the target named is HOXB6 (Homo sapiens, UniProt P17509 132-218, K202E).
Chain of HOXB6 (Homo sapiens, UniProt P17509 132-218, K202E) (P17509 132-218 K202E): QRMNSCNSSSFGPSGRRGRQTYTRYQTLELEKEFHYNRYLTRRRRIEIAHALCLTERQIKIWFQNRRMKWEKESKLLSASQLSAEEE
Experiment [18] has as its target HOXB6 (Homo sapiens, UniProt P17509 132-218).
The target of experiment [19] is VAX1 (Homo sapiens, UniProt Q5SQQ9 86-172).
Chain of VAX1 (Homo sapiens, UniProt Q5SQQ9 86-172) (Q5SQQ9 86-172): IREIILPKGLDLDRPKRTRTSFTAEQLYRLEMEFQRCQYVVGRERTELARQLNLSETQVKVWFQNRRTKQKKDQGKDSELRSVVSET
Experiment [20] concerns the target VAX1 (Homo sapiens, UniProt Q5SQQ9 86-172, T142I).
Experiment [21] deals with VAX1 (Homo sapiens, UniProt Q5SQQ9 86-172, K157R).
Chain of VAX1 (Homo sapiens, UniProt Q5SQQ9 86-172, K157R) (Q5SQQ9 86-172 K157R): as the sequence (Q5SQQ9 86-172) above, with K72R counted along it
For experiment [22], the target named is HOXA2 (Homo sapiens, UniProt O43364 129-215, R185T).
Chain of HOXA2 (Homo sapiens, UniProt O43364 129-215, R185T) (O43364 129-215 R185T): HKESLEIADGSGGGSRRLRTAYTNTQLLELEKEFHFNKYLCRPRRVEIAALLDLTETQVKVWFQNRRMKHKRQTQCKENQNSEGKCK
In experiment [23] the target is HOXA2 (Homo sapiens, UniProt O43364 129-215, R185K).
Chain of HOXA2 (Homo sapiens, UniProt O43364 129-215, R185K) (O43364 129-215 R185K): as the sequence (O43364 129-215 R185T) above, with T57K counted along it
For experiment [24], the target named is HOXA2 (Homo sapiens, UniProt O43364 129-215, Y150S).
Chain of HOXA2 (Homo sapiens, UniProt O43364 129-215, Y150S) (O43364 129-215 Y150S): as the sequence (O43364 129-215 R185T) above, with Y22S, T57R counted along it
For experiment [25], the target named is HOXA2 (Homo sapiens, UniProt O43364 129-215).
Chain of HOXA2 (Homo sapiens, UniProt O43364 129-215) (O43364 129-215): as the sequence (O43364 129-215 R185T) above, with T57R counted along it

Chain of HOXA4 (Homo sapiens, UniProt Q00056 201-287, W262R) (Q00056 201-287 W262R): as the sequence (Q00056 201-287 W262F) above, with F62R counted along it
Chain of HOXA4 (Homo sapiens, UniProt Q00056 201-287) (Q00056 201-287): as the sequence (Q00056 201-287 W262F) above, with F62W counted along it
Chain of HOXA4 (Homo sapiens, UniProt Q00056 201-287, R217L) (Q00056 201-287 R217L): as the sequence (Q00056 201-287 W262F) above, with R17L, F62W counted along it
Chain of ALX3 (Homo sapiens, UniProt O95076 139-225, N203Q) (O95076 139-225 N203Q): as the sequence (O95076 139-225 L168Q) above, with Q30L, N65Q counted along it
Chain of ALX3 (Homo sapiens, UniProt O95076 139-225) (O95076 139-225): as the sequence (O95076 139-225 L168Q) above, with Q30L counted along it
Chain of HOXB6 (Homo sapiens, UniProt P17509 132-218) (P17509 132-218): as the sequence (P17509 132-218 K202E) above, with E71K counted along it
Chain of VAX1 (Homo sapiens, UniProt Q5SQQ9 86-172, T142I) (Q5SQQ9 86-172 T142I): as the sequence (Q5SQQ9 86-172) above, with T57I counted along it
Chain of ALX1 (Homo sapiens, UniProt Q15699 118-204) (Q15699 118-204): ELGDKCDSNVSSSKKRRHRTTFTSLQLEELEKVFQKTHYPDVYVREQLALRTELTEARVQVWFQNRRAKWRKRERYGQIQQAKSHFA
Chain of MSX2 (Homo sapiens, UniProt P35548 130-214, R199I) (P35548 130-214 R199I): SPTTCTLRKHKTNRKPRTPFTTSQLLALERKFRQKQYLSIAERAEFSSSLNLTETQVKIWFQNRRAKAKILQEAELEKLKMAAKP
Chain of ALX1 (Homo sapiens, UniProt Q15699 118-204, L144R) (Q15699 118-204 L144R): as the sequence (Q15699 118-204) above, with L27R counted along it
Chain of ALX1 (Homo sapiens, UniProt Q15699 118-204, L144V) (Q15699 118-204 L144V): as the sequence (Q15699 118-204) above, with L27V counted along it
Chain of MSX2 (Homo sapiens, UniProt P35548 130-214, F161Y) (P35548 130-214 F161Y): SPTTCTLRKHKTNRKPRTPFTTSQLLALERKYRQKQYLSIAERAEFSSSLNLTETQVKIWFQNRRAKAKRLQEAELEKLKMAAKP

On to GGCCCGGA, for which the binding signal in [1] is 9.72 upbm affinity estimate (log intensity, higher = more binding, comparable within an allelic series); in [2], 9.68 upbm affinity estimate (log intensity, higher = more binding, comparable within an allelic series); in [3], 9.48 upbm affinity estimate (log intensity, higher = more binding, comparable within an allelic series); in experiment [4] it was 7.72 upbm affinity estimate (log intensity, higher = more binding, comparable within an allelic series); in [5], 9.79 upbm affinity estimate (log intensity, higher = more binding, comparable within an allelic series); in experiment [6] it was 9.31 upbm affinity estimate (log intensity, higher = more binding, comparable within an allelic series). The binding signal was 7.7 upbm affinity estimate (log intensity, higher = more binding, comparable within an allelic series) in experiment [7]; 7.72 upbm affinity estimate (log intensity, higher = more binding, comparable within an allelic series) in experiment [8]; 7.71 upbm affinity estimate (log intensity, higher = more binding, comparable within an allelic series) in experiment [9]; 9.46 upbm affinity estimate (log intensity, higher = more binding, comparable within an allelic series) in experiment [10]; 9.78 upbm affinity estimate (log intensity, higher = more binding, comparable within an allelic series) in experiment [11]; 7.75 upbm affinity estimate (log intensity, higher = more binding, comparable within an allelic series) in experiment [12].
Take GACTCCGC: the binding signal in experiment [1] was 9.83 upbm affinity estimate (log intensity, higher = more binding, comparable within an allelic series); in [2], 9.81 upbm affinity estimate (log intensity, higher = more binding, comparable within an allelic series); in experiment [13] it was 6.29 upbm affinity estimate (log intensity, higher = more binding, comparable within an allelic series); in [14], 6.35 upbm affinity estimate (log intensity, higher = more binding, comparable within an allelic series); in experiment [5] it was 9.59 upbm affinity estimate (log intensity, higher = more binding, comparable within an allelic series); in experiment [15], 6.25 upbm affinity estimate (log intensity, higher = more binding, comparable within an allelic series). Further, the binding signal in experiment [11] was 9.87 upbm affinity estimate (log intensity, higher = more binding, comparable within an allelic series).
On to CACACCGG, for which the binding signal in experiment [1] is 9.76 upbm affinity estimate (log intensity, higher = more binding, comparable within an allelic series); in experiment [2], 9.68 upbm affinity estimate (log intensity, higher = more binding, comparable within an allelic series); in [5] it was 9.76 upbm affinity estimate (log intensity, higher = more binding, comparable within an allelic series); in [11] it was 9.81 upbm affinity estimate (log intensity, higher = more binding, comparable within an allelic series).
Regarding GCGGTCAC, the binding signal in [1] is 9.83 upbm affinity estimate (log intensity, higher = more binding, comparable within an allelic series); in experiment [2], 9.77 upbm affinity estimate (log intensity, higher = more binding, comparable within an allelic series); in [16] it was 7.97 upbm affinity estimate (log intensity, higher = more binding, comparable within an allelic series); in experiment [5], 9.75 upbm affinity estimate (log intensity, higher = more binding, comparable within an allelic series); in experiment [11], 9.9 upbm affinity estimate (log intensity, higher = more binding, comparable within an allelic series).
Consider CATTAACG, for which the binding signal is 10.6 upbm affinity estimate (log intensity, higher = more binding, comparable within an allelic series) in [1]; 9.9 upbm affinity estimate (log intensity, higher = more binding, comparable within an allelic series) in experiment [17]; 11.8 upbm affinity estimate (log intensity, higher = more binding, comparable within an allelic series) in experiment [2]; 13.6 upbm affinity estimate (log intensity, higher = more binding, comparable within an allelic series) in [5]; 11.4 upbm affinity estimate (log intensity, higher = more binding, comparable within an allelic series) in experiment [11]; 11.6 upbm affinity estimate (log intensity, higher = more binding, comparable within an allelic series) in [18].
As for CCGGCTCC, the binding signal is 9.74 upbm affinity estimate (log intensity, higher = more binding, comparable within an allelic series) in experiment [1]; 9.52 upbm affinity estimate (log intensity, higher = more binding, comparable within an allelic series) in experiment [2]; 7.7 upbm affinity estimate (log intensity, higher = more binding, comparable within an allelic series) in experiment [4]; 9.48 upbm affinity estimate (log intensity, higher = more binding, comparable within an allelic series) in experiment [5]; 7.5 upbm affinity estimate (log intensity, higher = more binding, comparable within an allelic series) in [7]; 7.65 upbm affinity estimate (log intensity, higher = more binding, comparable within an allelic series) in experiment [8]. Besides, the binding signal was 7.64 upbm affinity estimate (log intensity, higher = more binding, comparable within an allelic series) in experiment [9]; 9.75 upbm affinity estimate (log intensity, higher = more binding, comparable within an allelic series) in experiment [11]; 7.7 upbm affinity estimate (log intensity, higher = more binding, comparable within an allelic series) in experiment [12].
Consider ATCATAAG, for which the binding signal is 10.4 upbm affinity estimate (log intensity, higher = more binding, comparable within an allelic series) in experiment [1]; 9.66 upbm affinity estimate (log intensity, higher = more binding, comparable within an allelic series) in experiment [17]; 11.8 upbm affinity estimate (log intensity, higher = more binding, comparable within an allelic series) in [5]; 10.3 upbm affinity estimate (log intensity, higher = more binding, comparable within an allelic series) in experiment [18].
In the case of GACTCACC, the binding signal is 9.89 upbm affinity estimate (log intensity, higher = more binding, comparable within an allelic series) in [1]; 9.87 upbm affinity estimate (log intensity, higher = more binding, comparable within an allelic series) in experiment [2]; 9.79 upbm affinity estimate (log intensity, higher = more binding, comparable within an allelic series) in [5]; 6.98 upbm affinity estimate (log intensity, higher = more binding, comparable within an allelic series) in [19]; 7.2 upbm affinity estimate (log intensity, higher = more binding, comparable within an allelic series) in experiment [20]; 9.8 upbm affinity estimate (log intensity, higher = more binding, comparable within an allelic series) in [11]. For the same sequence, the binding signal in [21] is 7.1 upbm affinity estimate (log intensity, higher = more binding, comparable within an allelic series).
In the case of AGGGCTCC, the binding signal in experiment [1] was 9.75 upbm affinity estimate (log intensity, higher = more binding, comparable within an allelic series); in experiment [22] it was 7.29 upbm affinity estimate (log intensity, higher = more binding, comparable within an allelic series); in experiment [2], 9.79 upbm affinity estimate (log intensity, higher = more binding, comparable within an allelic series); in experiment [23], 10.4 upbm affinity estimate (log intensity, higher = more binding, comparable within an allelic series); in experiment [5], 9.81 upbm affinity estimate (log intensity, higher = more binding, comparable within an allelic series); in experiment [24], 10.3 upbm affinity estimate (log intensity, higher = more binding, comparable within an allelic series). The binding signal is 9.81 upbm affinity estimate (log intensity, higher = more binding, comparable within an allelic series) in experiment [11] and 7.22 upbm affinity estimate (log intensity, higher = more binding, comparable within an allelic series) in [25].

(Values after publication PMC11006913.)
